D3 antag = D3 dopamine receptor (human) antagonism | P35462 | D3R cells, DiscoveRx beta-arrestin luminescence, antagonist mode; active compounds read low | max response, negative = inhibition, % | 2.5% of 360,000 active; in the data active = max response below about -50%; inconclusive = no clear call, values can overlap the other calls; note: % is set by controls: 0 for no effect and ±100 for the full control effect
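Cells plated overnight at 1500 cells/well, then exposed to library compounds with dopamine controls for 90 minutes at 37 degrees C. DiscoveRx reagent added for 30–60 minutes at room temperature; luminescence read, quantitative HTS format.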
MBNL1-CUG inh = blocks human MBNL1 binding to CUG repeat RNA; Q9NR56; Potency, µM (top dose mostly 57.5 µM), for inactives: at the top dose activity change, negative = inhibition, usual class: inhibitors; TR-FRET MBNL1-His/biotin-(CUG)12 binding, 665/545 ratio; 0.036% of 280,000 active; active = well fitted inhibition curve with a large enough effect in the signal ratio, with a control signal flat, not every such curve was filed as active; inconclusive = small, poorly fitted or top-dose-only effect, or effect the other way, or a change in a side signal; inactive = no such curve, though single readings can be large or run the other way; the % refers to the signal ratio; note: potency is the fitted concentration of half-maximal effect; % is set by controls: 0 for no effect and ±100 for the full control effect
Target sequence (Q9NR56 whole entry, looked up): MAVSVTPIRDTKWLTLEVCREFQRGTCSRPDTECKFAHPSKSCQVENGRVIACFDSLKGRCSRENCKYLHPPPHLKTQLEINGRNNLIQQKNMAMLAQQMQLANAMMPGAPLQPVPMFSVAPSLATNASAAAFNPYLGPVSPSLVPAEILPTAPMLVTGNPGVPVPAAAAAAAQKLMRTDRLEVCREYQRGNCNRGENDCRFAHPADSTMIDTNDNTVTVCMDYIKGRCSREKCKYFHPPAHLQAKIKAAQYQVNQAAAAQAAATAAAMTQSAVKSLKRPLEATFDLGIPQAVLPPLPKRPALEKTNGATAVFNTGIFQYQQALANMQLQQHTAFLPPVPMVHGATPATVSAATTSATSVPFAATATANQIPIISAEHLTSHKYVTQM
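Ratiometric TR-FRET (665 over 545 nm, excitation 340 nm) tracks disruption of MBNL1-His/biotin-(CUG)12 complex after 60 min at room temperature, with compounds at 92 nM to 58 uM final.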
CBFb RUNX1 block = blocks binding between human CBF-beta and RUNX1; Q01196+Q13951; AlphaScreen CBFb-His/RUNX1-biotin binding, biochemical; Potency, µM (doses to about 59.8 µM), inactives show top-dose activity, negative = inhibition, usual class: inhibitors; 230,000 tested, under 10 active; note: % of control where 0% means no effect
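Read-out: AlphaScreen. Format: His-CBF-beta with biotinylated RUNX1 (30 nM each) preincubated 20 min, compound 15 min, Ni-chelate plus streptavidin beads 90 min; room temperature throughout.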
PTHR1 agonist = activates the human parathyroid hormone receptor PTHR1; Potency, µM (series often up to 115 µM), for inactives: at the highest dose activation, usual class: activators; 0.075% of 410,000 active; Q03431; HEK293 GP2 PTHR1 cells, GloSensor cAMP luminescence, 1 h; note: potency is the fitted concentration of half-maximal effect; nearly all actives have a fitted effect of over 55% in size
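HEK-293-derived GP2 cells expressing PTHR1 and a GloSensor cAMP reporter, 3,000/well, plated overnight, given luciferin plus IBMX (each 0.5 mM as added) for 1 h at 37 °C, then compound for 1 h at 37 °C. Luminescence was read after 15 min at room temperature.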
DRD3 agonist = D3 dopamine receptor (human) agonism | 0.58% of 410,000 active | P35462 | max activation, % | D3R DiscoveRx beta-arrestin cells, luminescence, 90 min; in the data active = max activation above about 30%; note: 0% is about no effect
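Agonist-mode cell screen: cells plated at 1500/well and incubated overnight at 37 °C, then exposed to library compounds for 90 min at 37 °C. Detection reagent was added for 30–60 min at room temperature, and luminescence was read.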
Integrin act MD = integrin-mediated muscular dystrophy alleviation activation; alpha7betagal myoblasts, beta-gal FDG fluorescence, 48 h; Potency, µM (top dose mostly 38.3 µM), for inactives: at the highest dose activation, actives largely listed as activators; AID 624291; 0.064% of 350,000 active;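 note: potency is the fitted concentration of half-maximal effect; 100% = response of the positive control SU9516; nearly all actives have a fitted effect of over 60% in size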
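alpha7betagal+/- myoblasts (passage 13, 250/well) treated 48 h at 37C with compounds at 1:260 dilution of DMSO stock. Lysed, then beta-galactosidase activity read as FDG fluorescence (ex 480/em 540) after 30 min, with pre-read for autofluorescence.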
* marks the source's active call; other numbers are inactive results; i = inactive; ? = inconclusive; · = no result shown; [ ] = remark or other dose. Shown are actives, neighbours in structure and some others; about 2.8% of the full set was active somewhere. Unless noted, calls come from the whole dose curve; as a rule, active = well fitted curve in the direction sought with a large enough effect; inconclusive = small, poorly fitted or top-dose-only effect, or another doubt; inactive = no such curve, though single readings can be large; an effect the other way counts as inactive or inconclusive.

SMILES	D3 antag	MBNL1-CUG inh	CBFb RUNX1 block	PTHR1 agonist	DRD3 agonist	Integrin act MD
CN(CC(=O)Nc1cccc(C(F)(F)F)c1)Cc1ccccc1	-54*	-4%	·	-22%	-39	?
O=c1c2ccccc2[nH]c(=S)n1CCCN1CCN(c2ccccc2F)CC1	-99*	-6%	·	-12%	9	5%
Cc1ccccc1NC(=O)c1c(C)oc2ccc(O)c(CN(C)Cc3ccccc3)c12	·	·	·	i	7	·
CCS(=O)(=O)c1ncc(Cl)c(C(=O)Nc2ccc(S(=O)(=O)N(C)c3ccccc3)cc2)n1	?	105%	·	-22%	-34	-75%
COc1ccc(C(=O)N/C(=C/c2cccnc2)C(=O)N2CCN(C)CC2)cc1OC	-6	-7%	·	i	-2	4.5µM*
Cc1cccc2cc(-c3nc4ccc(C(=O)O)cc4[nH]3)c(=O)oc12	65	?	·	-23%	12	-23%
CCNC(=O)N(C)C[C@H]1N[C@@](C)(C(=O)OC)[C@H]2C(=O)N(Cc3ccccc3)C(=O)[C@@H]12	25	·	·	-9%	-11	17%
COCCN1C[C@@H](CO)O[C@@H](n2cnc3c(N4CCCC4)ncnc32)C1	46	·	·	-15%	87*	·
O=C(NC(c1ccccc1)c1ccsc1)C1CCN(Cc2ccccc2)CC1 (stereo not drawn)	?	·	·	-16%	-18	·
O=C(COc1ccccc1)NC(NC(=S)Nc1ccccc1C(=O)O)C(Cl)(Cl)Cl (stereo not drawn)	-77*	-9%	-3%	-7%	-1	11%
CCN(CC)CCCOc1ccc(Cl)c(Cl)c1	-29	-23%	-3%	-11%	-18	-55%
O=C1NC2CCCCN2C12CCN(CCCN1c3ccccc3CCc3ccc(Cl)cc31)CC2 (stereo not drawn)	·	·	·	·	-26	·
CC(C)(C)c1ccc(-c2nc(SCCCOc3ccccc3)n3[nH]c(=O)cc3n2)cc1	·	·	·	-66%	14	·
Brc1ccc(Oc2ncc(CN3CCN(c4ccccc4)CC3)s2)cc1	-60*	-5%	-10%	-42%[57.5 µM]	33*	-1%
O=C1C=C(OCCF)CC(c2ccc(Br)cc2)O1 (stereo not drawn)	5	·	·	-1%	3	·
CN(CCOc1ccccc1)CC(O)COc1ccccc1 (stereo not drawn)	-74*	8%	·	-6%	-11	-6%
CS(=O)(=O)Nc1cccc2cccnc12	-57*	22%	-5%	i	-17	-55%
C[N+](C)(CCCCCC[N+](C)(C)C1c2ccccc2-c2ccccc21)C1c2ccccc2-c2ccccc21	·	·	·	·	-24	·
CN(CC(=O)Nc1ccccc1Cl)C(=O)COC(=O)c1nc(Cl)c(Cl)c(Cl)c1Cl	-67*	5%	·	-8%	-6	-34%
COc1cc(-c2nnc(-c3ccncc3)o2)ccc1OCc1ccccc1	49	-9%	5%	i	81*	-13%
CCn1cc(C(=O)NNC(=O)c2ccc(Cl)cc2)c(=O)c2ccc(C)nc21	·	-3%	17%	·	·	·
O=C(/C=C/Nc1ccccc1)c1ccc(Cl)cc1Cl	0	?	·	i	-9	-12%
CN(Cc1ccccc1)C(=O)C1CCN(S(=O)(=O)c2ccc(-n3cnnn3)cc2)CC1	0	0%	·	0%	6	-6%
O=C(NCCc1ccccc1)C1CCN(S(=O)(=O)c2cccs2)CC1	-14	-9%	4%	-3%[57.5 µM]	-8	16%
CCCCNC(=O)c1onc(CSc2ccncc2)c1C(=O)NCCCC	-3	-3%	6%	-20%	59*	1%
SMILES	D3 antag	MBNL1-CUG inh	CBFb RUNX1 block	PTHR1 agonist	DRD3 agonist	Integrin act MD
Cc1ccc(C(=O)NNC2=Nc3cccc4cccc2c34)cc1	-74*	-9%	5%	-18%	-25	-38%
COc1cc(OC)c2c(C)cc(=O)oc2c1C(CCN1CCOCC1)c1ccc2c(c1)OCO2 (stereo not drawn)	-69*	6%	1%	i	-60	-3%
COC(=O)C(Cc1ccccc1)OS(N)(=O)=O (stereo not drawn)	-58*	10%	·	-36%	-12	33%
COc1ccc(N/C=C\C(=O)c2ccc3c(c2)OCO3)cc1OC	14	·	-4%	i	6	3%
Cc1cccc(C)c1NC(=O)C(=O)NCc1ccccn1	7	-3%	-1%	i	-2	37%
CCCNC(=O)c1csc2c1CCCCC2	1	1%	3%	i	1	-17%
CCOC(=O)c1c(C)[nH]c(CCC(=O)NCc2ccc(N(C)C)cc2)c1C	·	·	·	i	5	·
S=c1[nH]nc(-c2cccnc2)n1/N=C/c1cccs1	-111*	?	0%	i	3	9%
C=CCn1cccc(/C=C/C(=O)c2ccc(C(C)(C)C)cc2)c1=S	-60*	27%	-26%	-29%	-6	-57%
O=C(O)c1nn2cc(CCO)cnc2c1Cl	0	i	8%	-16%	8	-9%
Clc1ccc2c(c1)C(N1CCNCC1)=Nc1ccccc1O2	-117*	-13%	12%	i	-85	·
COC(=O)CSc1n[nH]c(=S)s1	-68*	-11%	-2%	-20%	-2	0%
Cc1ccccc1-c1cc2nc(NCc3ccccc3F)n(C)c(=O)c2s1	-15	·	·	i	-5	·
CSCCC(c1nnnn1C1CCCCC1)N1CCN(C/C=C/c2ccccc2)CC1 (stereo not drawn)	-89*	·	·	20%	-10	·
CCOc1ccc(OCCC(=O)N(CC)CC(=O)Nc2ccccc2OC)cc1	1	·	·	-6%	31*	27%
Cc1nc2cc(Oc3nc(NCCN(C)C)nc4ccsc34)ccc2s1	-59*	·	·	-13%	-15	·
CC(O)(c1cccc(F)c1)c1nc(-c2ccoc2)cs1 (stereo not drawn)	2	·	·	-29%	-2	·
O=C1C=CC(=O)N1Cc1ccccc1	-139*	4%	·	-48%	-111	·

High-throughput results (PubChem)
